In publication PMC4336329 (PLoS ONE, 2015):
Hit rate of the full screen: of about 310,000 compounds, about 14,000 (4.5%) showed an effect of 50% or more. Effects have a minus sign here. This excerpt belongs to a sample that is enriched for strong results.

Target: human ether-à-go-go-related gene (hERG) potassium channel (human, UniProt Q12809)
Test: primary screen, population patch clamp on CHO cells stably expressing hERG; higher = less effect of the substance
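Also: peak tail current of the secondary pulse compared with the same well before compound.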

human ether-à-go-go-related gene (hERG) potassium channel, sequence (Q12809 whole entry, looked up): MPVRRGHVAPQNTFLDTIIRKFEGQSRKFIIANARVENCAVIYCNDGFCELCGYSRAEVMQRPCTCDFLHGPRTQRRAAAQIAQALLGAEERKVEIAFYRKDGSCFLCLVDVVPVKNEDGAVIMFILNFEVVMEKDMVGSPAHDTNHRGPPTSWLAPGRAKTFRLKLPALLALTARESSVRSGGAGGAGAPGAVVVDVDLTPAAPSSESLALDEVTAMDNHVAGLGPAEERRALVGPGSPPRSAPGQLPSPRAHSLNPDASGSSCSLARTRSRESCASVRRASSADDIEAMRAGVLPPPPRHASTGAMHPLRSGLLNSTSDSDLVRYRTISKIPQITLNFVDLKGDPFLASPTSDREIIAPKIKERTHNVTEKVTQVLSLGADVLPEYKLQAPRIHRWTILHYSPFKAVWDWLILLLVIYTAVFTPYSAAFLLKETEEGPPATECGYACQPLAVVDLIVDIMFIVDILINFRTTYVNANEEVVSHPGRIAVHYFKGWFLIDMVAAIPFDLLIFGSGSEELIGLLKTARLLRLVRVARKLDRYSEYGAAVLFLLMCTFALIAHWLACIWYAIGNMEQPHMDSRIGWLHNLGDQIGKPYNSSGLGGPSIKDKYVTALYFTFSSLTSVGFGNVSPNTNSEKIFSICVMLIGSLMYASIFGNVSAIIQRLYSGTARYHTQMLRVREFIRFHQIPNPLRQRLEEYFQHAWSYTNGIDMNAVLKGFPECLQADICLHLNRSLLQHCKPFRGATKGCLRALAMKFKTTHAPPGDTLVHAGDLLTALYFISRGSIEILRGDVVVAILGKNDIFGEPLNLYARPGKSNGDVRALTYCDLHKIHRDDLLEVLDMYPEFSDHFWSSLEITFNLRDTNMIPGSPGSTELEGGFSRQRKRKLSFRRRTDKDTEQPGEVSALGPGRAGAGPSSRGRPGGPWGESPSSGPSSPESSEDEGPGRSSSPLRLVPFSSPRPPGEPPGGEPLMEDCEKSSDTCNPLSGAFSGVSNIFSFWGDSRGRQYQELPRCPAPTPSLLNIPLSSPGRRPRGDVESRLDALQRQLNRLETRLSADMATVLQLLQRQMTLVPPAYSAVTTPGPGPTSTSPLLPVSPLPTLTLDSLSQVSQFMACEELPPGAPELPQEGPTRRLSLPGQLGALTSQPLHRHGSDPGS

Compound | hERG current change (%, negative = inhibition) at 10uM [%]
COC(=O)CCC(C)N1CCC(Oc2ccc(C(=O)N3CCCC3)cc2)CC1 (stereo not drawn) | -11
CCC(=O)Nc1ccc(S(=O)(=O)c2ccc(NC(=O)CC)cc2)cc1 | 0.428
O=[N+]([O-])/C=C/c1cn(Cc2ccc(Cl)cc2)c2ccccc12 | 2.65
O=S(=O)(c1ccc(Cl)cc1)N1CCN(C(=S)Nc2ccccc2F)CC1 | 2.92
CC(CCc1ccccc1)N(C)CC(O)c1cccc([N+](=O)[O-])c1.Cl (stereo not drawn) | -68.6
Cc1ccccc1OCCOC(=O)c1nc2nccc(C)n2n1 | -14.1
O=C(Cc1c(F)cccc1Cl)Nc1ccccc1C(=O)N1CCOCC1 | 3.32
O=C(NCc1ccc(F)cc1)c1cccnc1 | 9.37
CC(C)(CC(=O)O)CC(=O)Nc1ccc2c(c1)ncn2CCc1ccccc1 | 15.8
O=C(CN1CCCCC1)NC(=O)NCc1ccccc1 | 14.3
CC(=O)Nc1ccc(NC(=O)c2cc(-n3cnnc3)ccc2Cl)cc1 | 15.7
CCOC(=O)C1CCCCN1Cc1ccc(C(F)(F)F)cc1 (stereo not drawn) | 7.75
CCOC(=O)C1CCN(C(C(=O)NC2CCCC2)c2ccc(C)cc2)CC1 (stereo not drawn) | -21.8
Cl.Clc1ccc(COc2cccc(CNCc3ccncc3)c2)cc1 | -59.8
CCCC(C)NC(=O)c1cc(S(=O)(=O)N2CCCCCC2)ccc1OC (stereo not drawn) | -54.4
CSc1ccc(C(=S)N2CCN(Cc3ccccc3)CC2)cc1 | -50.4
Cc1ccc(S(=O)(=O)N(CC(=O)NCC2CCCO2)Cc2ccc(F)cc2)cc1 (stereo not drawn) | -10.6
C=CCn1c(O)c(C(C)=NCc2cc(OC)cc(OC)c2)c(=O)[nH]c1=O | -37
O=C(c1ccccc1NS(=O)(=O)c1ccc(F)cc1)N1CCCCC1 | -4.35
Cc1ccc(C)c(OCCC(=O)NNC(=O)Cn2nc(C)cc2C)c1 | 21.8
CCN(CC)CCn1c(NS(=O)(=O)c2ccc(C)cc2)nc2ccccc21 | -51
COc1cc(CN2CCc3c([nH]c4ccccc34)C2)cc(OC)c1 | -55.7
CCOc1ccccc1C1CC(c2ccc(F)cc2)Nc2nc(N)nn21 (stereo not drawn) | -48.1

Compound | hERG current change (%, negative = inhibition) at 10uM [%]
CCOc1cc(CNCCc2ccccc2F)ccc1OC.O=C(O)C(=O)O | -42.1
CCN(CC)CCNC(=O)C(C)c1nn(C)c(=O)c2ccccc12 (stereo not drawn) | 8.67
O=c1c2cc(NC(=S)NC3CCCCC3)ccc2nc2n1CCCCC2 | -70.2
COc1ccc(C(=O)n2nc(-c3ccco3)nc2SC)cc1OC | 3.41
COC(=O)C1CCN(C(=O)COC(=O)c2oc3ccc(OC)cc3c2C)CC1 | -17.3
O=C(COC(=O)CCSc1ccccc1)NCc1ccccc1Cl | 22.4
OCCCc1nc2n(n1)C(c1ccccc1)C=C(c1ccccc1)N2 (stereo not drawn) | -17.3
O=C(Cn1nc2sc3ccccc3n2c(=O)c1=O)c1cccs1 | 7.63
CC1=NNC(=O)C1CC(=O)N/N=C/c1ccc(C)o1 (stereo not drawn) | 10.7
COCC(=O)Nc1ccc(C)c(Cl)c1 | 14.4
O=C1c2ccccc2C(=O)N1CSc1nnc2c3ccccc3n(CCc3ccccc3)c2n1 | 14.4
Cc1ccc(OCc2cc(C(=O)NCc3cn4ccccc4n3)no2)cc1C | -38.7
COc1ccc(CCNC(=S)NC(=O)c2cccc(Cl)c2)cc1OC | 1.73
Cc1ccc(NC(=O)Cc2c[nH]c3ccccc23)cc1S(=O)(=O)N1CCCCCC1 | 14.1
Cc1cc(Br)ccc1NC(=O)c1cnc(N2CCN(c3ccccn3)CC2)c2ccccc12 | 10
N#CC1=C(N)Oc2n[nH]c(-c3ccccn3)c2C1c1c(F)cccc1Cl (stereo not drawn) | -3.23
COc1cc(Nc2nc3ccccc3nc2NS(=O)(=O)c2ccc([N+](=O)[O-])cc2)cc(OC)c1OC | -30.4
Oc1c(Cl)cc(Cl)cc1/C=N/c1nccs1 | -11.8
Cc1c(C(=O)N(C)Cc2ccc(OC(F)F)cc2)oc2ccccc12 | -69.9
COC(=O)c1nn(-c2ccc(-c3ccccc3)cc2)cc1O | -3.85
O=C1CC(c2ccccc2)c2ccccc21 (stereo not drawn) | 8.78
COc1ccccc1-n1cc(CN2CCN(CC=C(C)C)C(CCO)C2)cn1 (stereo not drawn) | -13.7
Cc1cccc(NC(=O)CN2CCN(CC(=O)Nc3cccc(C)c3)CC2)c1 | -63.7

Compound | hERG current change (%, negative = inhibition) at 10uM [%]
C[n+]1ccccc1COc1ccc(C(C)(C)C)cc1.Cc1ccc(S(=O)(=O)[O-])cc1 | 2.84
COc1ccc(S(=O)(=O)NCc2ccncc2)cc1NC(=O)c1ccccc1C | -36.6
O=C(NCCc1c[nH]c2ccccc12)/C(=C/c1cccnc1)NC(=O)c1cccs1 | -19.1
Cc1cc(N2CCC(C(=O)NC3CC3)CC2)nc(-c2ccccc2)n1 | -46
Cc1ccc(/C=C(\NC(=O)c2ccccc2)C(=O)OCc2ccccc2)cc1 | 10.3
Cc1cccc(NC(=O)C(C)n2cc([N+](=O)[O-])cn2)n1 (stereo not drawn) | -7.48
CCOC(=O)c1ccc(NC(=O)N2C3CCCC2CC(NC(C)=O)C3)cc1 (stereo not drawn) | -11.6
Cc1ccc(C(=O)N/C(N)=N/c2nc3ccccc3o2)cc1 | -2.82
COc1ccc(C(=O)NC2CCCN(Cc3ccc(Cl)cc3)C2)c(OC)c1 (stereo not drawn) | -79.5
CCCc1nc2oc3c(NCc4ccccn4)ncnc3c2c2c1COC(C)(C)C2 | -17.8
Cc1ccc(-n2cc(CN3CCC(CO)(Cc4ccccc4)CC3)cn2)cc1 | -65.1
CCOC(=O)c1cc2occc2n1CC(=O)N1CCOCC1 | 6.95
O=C(O)C1CCCN(S(=O)(=O)c2cccs2)C1 (stereo not drawn) | 4.67
O=C(CSc1nc2ccc([N+](=O)[O-])cc2s1)NCC1CCCO1 (stereo not drawn) | -54.4
O=C(c1cc(-c2ccccn2)nc2ccc(Cl)cc12)N1CCN(CCc2ccccc2)CC1 | 6.73
CC1(C)Cc2c(cnn2-c2ccc(F)cc2)C(NC(=O)CCC(F)(F)F)C1 (stereo not drawn) | -42.8
CCc1ccc(CNCc2ccc(F)cc2)cc1 | -21
CCCCCC(=O)NC(=S)Nc1ccc(NC(=O)c2ccco2)cc1 | 2.58
Cl.O.Oc1ccc2c3c1O[C@H]1c4[nH]c5ccccc5c4C[C@@]4(O)C(C2)N(CC2CC2)CC[C@]314 | -55.4
COc1ccc(C)cc1NS(=O)(=O)c1cccc2nonc12 | -10.7
CCOc1ccccc1N(CC(=O)NC1CCCCC1)C(=O)CNC(=O)c1ccco1 | 8.1
COc1cc(C)nc(N2CCCC(C(=O)NC3CCC(C)CC3)C2)n1 (stereo not drawn) | -0.336
Cc1ccc2oc(C(=O)N3CCN(CCO)CC3)c(C)c2c1 | 13.7

Compound | hERG current change (%, negative = inhibition) at 10uM [%]
CCOc1ccc(NC(=O)CN2CCN(C(=O)C3CCCO3)CC2)cc1 (stereo not drawn) | -32.6
Cc1ccccc1OCC(=O)OCC(=O)Nc1cc(C(F)(F)F)ccc1N1CCOCC1 | 12.9
Cc1ccccc1C(=O)N1CCN(c2ccc(NC(=O)c3ccco3)cc2Cl)CC1 | -43.2
Cc1sc(N)c(C(=O)c2ccccc2Cl)c1C | 3.8
O=C(c1ccc2ccccc2c1)N1CCCC1 | 19.2
CCOC(=O)c1c(CSc2ccccc2)oc2ccc(O)cc12 | 3.91
COc1ccc(S(=O)(=O)N2CCC(O)(c3ccc(Cl)cc3)CC2)cc1 | 24.2
Cc1nc2ccc(Cl)cc2c(=O)n1-c1cccc(Cl)c1 | 3.78
Fc1cccc(CN2CCN(c3nc4nonc4nc3NC3CC3)CC2)c1 | -10.3
CCCC[C@@H]1CNC(=S)N1CCCC | 11
COc1ccccc1-c1nc2n(n1)C(c1cccs1)C(C(=O)Nc1cccnc1)=C(C)N2 (stereo not drawn) | -31.7
COc1ccc2nc(N(CCN(C)C)C(=O)/C=C/c3cccs3)sc2c1.Cl | -55.1
Cc1cc(=O)oc2cc(OCC(=O)Nc3ccccc3C(=O)O)ccc12 | 11.6
CC(C)C(=O)N1CCN(c2ccccc2NC(=S)NC(=O)c2cccs2)CC1 | -2.66
CCNC(=O)CSc1nc(-c2ccc(F)cc2)cs1 | 21.2
COc1ccc2c(c1)[nH]c1c(=O)n(CCN(C)C)cnc12 | -34.1
Cc1nn(Cc2ccccc2Cl)c(C)c1C(=O)N1CCN(c2ccccc2)CC1 | -58.6
CC1CCCN(C(=O)c2ccc(OC3CCN(CCc4ccccc4)CC3)cc2)C1 (stereo not drawn) | -58.1
Cc1cccc(NC(=S)N2CCN(C(=O)c3ccco3)CC2)c1 | -9.36
CCOC(=O)CSc1nc(-c2ccc3c(c2)OCO3)ccc1C#N | 7.3
CCCCn1c(SCC(=O)N2CCC(C(=O)OCC)CC2)nc2cc(S(N)(=O)=O)ccc21 | -70.7
